Most compounds without a hit are left out; they make up all but 3.5% or so of the library.
GPR151 activ: activators of human GPR151. Q8TDV0. PathHunter beta-arrestin GPR151 cells, luminescence. activation, % at 11.2 µM. hit rate 1% among 650,000; in the data active means activation above about 4.9%;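 further: 0% = median of compound wells and 100% = cells with positive control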
Target sequence (Q8TDV0 whole entry, looked up): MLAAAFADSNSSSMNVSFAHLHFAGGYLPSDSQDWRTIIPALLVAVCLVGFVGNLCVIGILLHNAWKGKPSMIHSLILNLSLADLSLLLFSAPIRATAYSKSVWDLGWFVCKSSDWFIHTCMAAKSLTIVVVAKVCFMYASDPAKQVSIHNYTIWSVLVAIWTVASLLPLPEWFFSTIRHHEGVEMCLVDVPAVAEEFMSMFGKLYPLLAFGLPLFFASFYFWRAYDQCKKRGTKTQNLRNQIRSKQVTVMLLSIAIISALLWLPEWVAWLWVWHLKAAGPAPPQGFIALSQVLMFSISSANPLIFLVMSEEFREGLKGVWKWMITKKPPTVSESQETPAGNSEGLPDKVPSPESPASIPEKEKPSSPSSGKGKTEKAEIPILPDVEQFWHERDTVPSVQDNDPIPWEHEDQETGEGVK
MITF primary: inhibitors of human MITF; O75030; inhibition, % at 2.6 µM; AID 1259374; hit rate 0.91% among 650,000; AlphaScreen MITF homodimerization, bead proximity signal; in the data active means inhibition above about 50%;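 further: 0% = vehicle wells with protein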
FBW7 act: human FBW7 E3 ligase activation, primary screen. Q969H0. AlphaScreen FBW7–phospho-cyclin E peptide binding, activator screen. normalized activity (activation), % at 26.1 µM. hit rate 0.13% among 650,000. AID 1259310; in the data active means normalized activity above about 1.9%;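 further: purified mutant Fbw7 with reduced substrate affinity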
TEAD-YAP block: TEAD-YAP interaction inhibition; HEK-TIYL cells, TEAD-Gal4/YAP UAS-luciferase luminescence; inhibition, % at 9.12 µM; hit rate 1.4% among 640,000; AID 1259422; in the data active means inhibition above about 32%;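 further: 0% = median of test compound wells and 100% = reference inhibitor wells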
Starred values were filed as active, the others as inactive.

SMILES	GPR151 activ	MITF primary	FBW7 act	TEAD-YAP block
CCOc1cc(C2NC(=S)NC(C)=C2C(=O)Nc2ccc(F)c(F)c2)ccc1O (stereo not drawn)	-0.1	7.3	-0.1	1.0
Cc1ccc(N(CC(=O)N2CCCC2)S(=O)(=O)c2ccc(F)cc2)cc1	-0.8	-1.0	0.1	10.9
O=C(/C=C/c1cccs1)N1CCc2ccccc21	-6.1	17.9	0.3	70.2*
CCn1c2c(n[n+]1[O-])C(=O)c1ccccc1C2=O	-5.3	-0.5	-0.3	100.7*
COc1ccc(CCNC(=O)c2cccc(Nc3ccc(N4CCOCC4)cc3)n2)cc1	4.1	15.7	-0.1	59.4*
Cc1cc(C)cc(Oc2nc3c(C)cccn3c(=O)c2/C=C(\C#N)C(=O)N2CCOCC2)c1	3.6	8.2	0.1	36.8*
CCc1ccc(NC(=O)CS(=O)CC(=O)N2CCN(C3CCCC3)CC2)cc1 (stereo not drawn)	0.1	-1.2	-0.1	-10.7
N#C/C(=C(/O)COc1ccccc1)c1nnc2n1CCCCC2	-1.0	-4.8	-0.2	2.1
CC(=O)C1=C(C)NC(SCC(=O)c2cc(Cl)ccc2Cl)=C(C#N)C1c1cccs1 (stereo not drawn)	-0.2	2.2	0.7	8.1
OCCNc1nc(Nc2ccc(Cl)cc2)nc(N2CCOCC2)n1	-0.9	-8.9	-0.2	-17.8
CCCN1Cc2cccc(C(=O)Nc3ccc(OC)cc3)c2C1=O	-0.3	4.5	0.1	1.5
COCCCNC(=O)C1CCN(c2nc3ccccc3n2C)CC1	-0.2	12.8	0.1	4.6
CCCCN(CCCC)S(=O)(=O)c1cc(Br)cnc1N	0.1	6.1	-0.1	4.5
CN(Cc1ccccc1)S(=O)(=O)c1cc(C(=O)Nc2ccc(Oc3ccccc3)cc2)ccc1F	0.0	27.5	0.1	61.4*
CCOC(=O)N1CCN(c2cc(Nc3cccc(OC)c3)c3c4c(onc24)-c2ccccc2C3=O)CC1	0.9	36.5	-0.1	10.9
Cc1ccc(C)n1-c1ccc(Cc2ccncc2)cc1	-1.2	6.8	0.5	-6.7
COc1ccc(/C=C2/C(=O)OCc3cc(OC)c(OC)cc32)cc1	0.9	6.3	0.2	45.4*
Cc1cccc2ccc(/C=C/c3ccc(N(C)C)cc3)[n+](C)c12	1.0	26.9	-0.6	92.8*
O=C(c1ccc(S(=O)(=O)c2cccc(Cl)c2)c([N+](=O)[O-])c1)N1CCN(c2ccc(F)cc2)CC1	1.2	7.8	0.0	1.4
COc1ccccc1-c1cc(C(=O)N/N=C\c2ccccc2)[nH]n1	2.5	3.2	-0.1	-3.0
CCc1ccc2oc(-c3cccc(NC(=O)c4cncc(Br)c4)c3)nc2c1	0.2	-7.1	-0.1	-32.0
CC1=C(C(=O)Nc2ccc(C)cn2)C(c2cccs2)C2=C(CC(C)(C)CC2=O)N1 (stereo not drawn)	-0.3	-4.9	-0.1	57.7*
CC(=O)Nc1ccc(NC(=O)CN2CCN(C)CC2)cc1	-0.8	1.7	0.5	-23.9
COCC(C)n1c(C)cc(C(=O)CSc2nc3ccccc3[nH]2)c1C (stereo not drawn)	3.2	8.2	-0.1	40.1*
Cc1c(Cl)cccc1N(CC(=O)Nc1ccccc1Cl)S(C)(=O)=O	0.3	-11.2	-0.1	4.7
SMILES	GPR151 activ	MITF primary	FBW7 act	TEAD-YAP block
S=c1[nH]c2cc(Cl)ccc2n1C1CCCCC1	-1.1	-7.7	3.1*	2.0
COc1cccc(-c2nnc3sc(CN4CCc5ccccc5C4)cn23)c1	1.0	3.4	0.1	49.3*
Cc1cc2nc(-c3cccc(NC(=S)NC(=O)c4ccco4)c3)oc2cc1C	-1.4	9.6	0.9	47.5*
Cc1ccccc1-c1nc2cc(NC(=O)C(C)C)ccc2o1	1.0	4.3	0.0	66.0*
O=C(N/N=C/c1ccco1)c1n[nH]c2c1CCC2	-2.8	-4.2	-0.1	30.7
COc1ccc(CSCC(=O)N/N=C/c2ccc(OC(C)=O)cc2)cc1	1.5	0.2	0.1	-3.8
O=C(Nc1cc2c3c(c1)CCN3C(=O)CC2)c1ccccc1	-0.9	5.6	0.0	-16.5
CCOc1ccccc1NC(=O)C(C)Oc1ccccc1 (stereo not drawn)	0.3	-13.1	0.0	-0.8
NCc1nn(CCc2ccccn2)c(=O)c2ccccc12	-0.3	26.0	0.8	59.0*
C/C(=N\NC(=O)C1COc2ccccc2O1)c1ccccc1 (stereo not drawn)	-1.6	1.2	0.5	25.4
Cc1nonc1C(=O)NCC1Cc2c(F)ccc(-c3ccc(C(=O)C4CC4)cc3)c2O1 (stereo not drawn)	-1.4	-13.6	0.0	63.1*
COc1cc(N2C(=O)NC(=O)/C(=C\c3ccc(N(C)C)cc3)C2=O)cc(OC)c1OC	-0.3	1.7	2.5*	2.4
CCOC(=O)C1=C(C)NC2=C(C(=O)CCC2)C1c1cc2c(cc1[N+](=O)[O-])OCO2 (stereo not drawn)	-0.7	7.7	-0.1	23.0
CC(=O)Nc1ccc(NC(=O)c2cccc(N3CCN(c4ccccn4)CC3)n2)cc1	0.9	-10.4	0.2	36.0*

Compound activity: PubChem BioAssay, The Scripps Research Institute Molecular Screening Center
